In PubChem BioAssay (NCI):
Compounds without any hit were thinned out: in the full panel of roughly 83,000, 20% have a hit.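 Single-concentration screen, 48 h exposure, 96-well plates. Endpoint: percent growth. Below 10 = active.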 A number with no mark means an inactive call. Activity calls are given as the source filed them. *1 amine or outer side, *2 acyl side, *3 side chain or, on linkers, in order; H or OH if unused. Where a SMILES comes first, the peptide text is derived from it. [ ]: non-standard residue; d: D form. The star is where a group is joined. X5 = CCC(=O)CC1CC(C)CC(C(=O)[*:2])N1[*:1]; X4 = CCCCCCCCC(C)C(=O)*; Aib = CC(C)(N)C(=O)O; X6 = CC(CN(C)CCO)N*

How the values were obtained:
Assay in all cases: NCI-60 one-dose screen, 48 h (100 = growth as untreated, 0 = no growth, -100 = all killed)
Settings in all cases: 10 µM unless noted
T-47D breast = test system: T-47D breast
MDA-MB-435 melanoma = test system: MDA-MB-435 melanoma
SW-620 colon = test system: SW-620 colon
MCF7 breast = test system: MCF7 breast
HCT-116 colon = test system: HCT-116 colon
HCC-2998 colon = test system: HCC-2998 colon
KM12 colon = test system: KM12 colon
BT-549 breast = test system: BT-549 breast

CC1(C)OCC(COC(c2ccccc2)(c2ccccc2)c2ccccc2)O1 (stereo not drawn)
growth (T-47D breast): 84.3% | growth (MDA-MB-435 melanoma): 106% | growth (SW-620 colon): 104% | growth (MCF7 breast): 100% | growth (HCT-116 colon): 89.7% | growth (HCC-2998 colon): 97.4% | growth (KM12 colon): 96.5%

CC(C)c1ccc(Nc2n[nH]c(=S)s2)cc1
growth (T-47D breast): 85.6% | growth (MDA-MB-435 melanoma): 97.1% | growth (SW-620 colon): 110% | growth (MCF7 breast): 101% | growth (HCT-116 colon): 101% | growth (HCC-2998 colon): 91%

Oc1c(Cl)cc(Cl)cc1C(c1cc(Cl)cc(Cl)c1O)C(Cl)(Cl)Cl
growth (T-47D breast): 1.95% (active) | growth (BT-549 breast): 7.91% (active) | growth (SW-620 colon): 9.94% (active) | growth (MCF7 breast): 4.85% (active) | growth (HCT-116 colon): 0.34% (active) | growth (KM12 colon): -0.332% (active)

O=C1/C(=C\c2ccc([N+](=O)[O-])cc2)CS(=O)(=O)C/C1=C/c1ccc([N+](=O)[O-])cc1
growth (T-47D breast): -56% (active) | growth (BT-549 breast): -82.2% (active) | growth (MDA-MB-435 melanoma): -75% (active) | growth (SW-620 colon): -71.6% (active) | growth (MCF7 breast): -58.5% (active) | growth (HCT-116 colon): -100% (active) | growth (KM12 colon): -89.4% (active)

COc1cc(NCc2ccc3nc(N)nc(N)c3c2C)cc(OC)c1OC (tested in a mixture with another compound)
growth (T-47D breast): 47.1% | growth (MDA-MB-435 melanoma): 33.1% | growth (SW-620 colon): 32.4% | growth (MCF7 breast): 21.3% | growth (HCT-116 colon): 20.6% | growth (HCC-2998 colon): 14.3%

CC1C(c2ccccc2)OCCN1C(=S)Nc1ccc(S(=O)(=O)N2CCCCC2)cc1 (stereo not drawn)
growth (T-47D breast): 96.9% | growth (BT-549 breast): 97.6% | growth (MDA-MB-435 melanoma): 89.4% | growth (SW-620 colon): 87.6% | growth (MCF7 breast): 91.3% | growth (HCT-116 colon): 91.8% | growth (KM12 colon): 92.1%

NC(=Nc1nc(-c2ccccn2)cc2ccccc12)c1ccccn1
growth (T-47D breast): 16.4% | growth (BT-549 breast): 23.3% | growth (MDA-MB-435 melanoma): 22.9% | growth (SW-620 colon): 11.8% | growth (MCF7 breast): 9.19% (active) | growth (HCT-116 colon): 5.82% (active) | growth (KM12 colon): 16%

CN1CCC(c2ccccc2)(c2ccccc2)C(=O)C1
growth (T-47D breast): 13.7% | growth (BT-549 breast): 115% | growth (MDA-MB-435 melanoma): 98.9% | growth (MCF7 breast): 27.7% | growth (HCT-116 colon): 64.8% | growth (HCC-2998 colon): 82.1% | growth (KM12 colon): 92.2%

O=C(c1ccccc1)C(O)C(Br)(CBr)c1ccccc1 (stereo not drawn)
growth (T-47D breast): 98.6% | growth (BT-549 breast): 68.4% | growth (MDA-MB-435 melanoma): 67.4% | growth (MCF7 breast): 81.5% | growth (HCT-116 colon): 57.2% | growth (HCC-2998 colon): 87.1% | growth (KM12 colon): 80.5%

O=C1C=C(Cl)C(=O)c2ccccc21
growth (T-47D breast): 14.9% | growth (BT-549 breast): 98.3% | growth (MDA-MB-435 melanoma): 112% | growth (SW-620 colon): 98% | growth (MCF7 breast): 81.3% | growth (HCC-2998 colon): 125% | growth (KM12 colon): 99.4%

CCCCCC[C@@H](O)C/C=C\CCCCCCCC(=O)OCCOC
growth (T-47D breast): 94.3% | growth (BT-549 breast): 99% | growth (MDA-MB-435 melanoma): 110% | growth (SW-620 colon): 102% | growth (MCF7 breast): 100% | growth (HCT-116 colon): 89.2% | growth (KM12 colon): 102%

NC(=S)N/N=C/c1ncccc1O
growth (T-47D breast): 25.2% | growth (BT-549 breast): 35.4% | growth (MDA-MB-435 melanoma): 29.6% | growth (SW-620 colon): 35% | growth (MCF7 breast): 6.89% (active) | growth (HCT-116 colon): 5.32% (active) | growth (KM12 colon): 25.9%

COc1ccc2nc3cc([N+](=O)[O-])ccc3c(NNc3ccccc3)c2c1
growth (T-47D breast): 77.9% | growth (BT-549 breast): 67.3% | growth (MDA-MB-435 melanoma): 107% | growth (SW-620 colon): 86.1% | growth (MCF7 breast): 72.9% | growth (HCT-116 colon): 41.2% | growth (KM12 colon): 81.7%

O=[N+]([O-])c1ccc(N2CCN(Cc3ccccc3)CC2)c2c1no[n+]2[O-]
growth (T-47D breast): 57.5% | growth (MDA-MB-435 melanoma): -28.9% (active) | growth (SW-620 colon): -68.2% (active) | growth (MCF7 breast): 7.84% (active) | growth (HCT-116 colon): -86% (active) | growth (HCC-2998 colon): -14.4% (active) | growth (KM12 colon): -52.2% (active)

CC(CSc1n[nH]c(=S)s1)c1ccccc1 (stereo not drawn)
growth (T-47D breast): 110% | growth (BT-549 breast): 112% | growth (MDA-MB-435 melanoma): 109% | growth (SW-620 colon): 112% | growth (MCF7 breast): 102% | growth (HCT-116 colon): 105% | growth (KM12 colon): 113%

CCCCCCCCC(C)C(=O)N1CCCC1C(=O)N1C(CC(=O)CC)CC(C)CC1C(=O)NC(C)C(=O)NC(C)(C)C(=O)NC(C)(C)C(=O)NC(C(=O)NC(C)C(=O)NC(C)(C)C(=O)NC(C)(C)C(=O)NC(C)CN(C)CCO)C(C)CC (stereo not drawn) (X4-P[X5]A[Aib][Aib]IA[Aib][Aib]-X6; configuration not given here)
growth (T-47D breast): -16.5% (active) | growth (BT-549 breast): -80.3% (active) | growth (MDA-MB-435 melanoma): -18.8% (active) | growth (SW-620 colon): -81.4% (active) | growth (MCF7 breast): -80.7% (active) | growth (HCT-116 colon): -88.8% (active) | growth (KM12 colon): -75.8% (active)

Oc1ccc(Nc2ccc3ccccc3c2)cc1
growth (T-47D breast): 52.6% | growth (BT-549 breast): 74.3% | growth (MDA-MB-435 melanoma): 51.3% | growth (SW-620 colon): 66.2% | growth (MCF7 breast): 64.7% | growth (HCT-116 colon): 70.8% | growth (KM12 colon): 35.6%

O=C(CCl)N1c2ccccc2Sc2c1ccc1ccccc21
growth (T-47D breast): 84.3% | growth (MDA-MB-435 melanoma): 80.2% | growth (SW-620 colon): 11.1% | growth (MCF7 breast): 66.8% | growth (HCT-116 colon): 16.4% | growth (HCC-2998 colon): 98.5% | growth (KM12 colon): 87.2%

Cn1ccc(=Nc2ccc(NC(=O)c3ccc(N=c4ccn(C)c5ccc([N+](=O)[O-])cc45)cc3)cc2)cc1
growth (T-47D breast): 54.9% | growth (BT-549 breast): 56.1% | growth (MDA-MB-435 melanoma): 83.4% | growth (SW-620 colon): 70.8% | growth (MCF7 breast): 55.6% | growth (HCT-116 colon): 32.6% | growth (KM12 colon): 57.8%

CCCc1cc(=O)oc2c3c(c4c(c12)OC(C)(C)CC4)OC(C)[C@H](C)[C@@H]3O (stereo partly drawn)
growth (T-47D breast): 67.9% | growth (BT-549 breast): 108% | growth (MDA-MB-435 melanoma): 112% | growth (SW-620 colon): 84.3% | growth (MCF7 breast): 70% | growth (HCC-2998 colon): 116% | growth (KM12 colon): 97.8%

CN1CSC(=S)N(Cc2ccccc2)C1
growth (T-47D breast): 43.1% | growth (BT-549 breast): 80.3% | growth (MDA-MB-435 melanoma): 77.9% | growth (SW-620 colon): 35.4% | growth (MCF7 breast): 33.5% | growth (HCT-116 colon): 25.9% | growth (KM12 colon): 40.8%

COc1ccc2c(c1OC)OCC(CN(C)C)C2=O (stereo not drawn)
growth (T-47D breast): 69.5% | growth (BT-549 breast): 82.4% | growth (MDA-MB-435 melanoma): 96.1% | growth (SW-620 colon): -78.3% (active) | growth (MCF7 breast): 75% | growth (HCT-116 colon): 77.6% | growth (HCC-2998 colon): 105% | growth (KM12 colon): 96.8%

CCCCC(C=O)(C=C=C(C)C)CC (stereo not drawn)
growth (T-47D breast): 111% | growth (MDA-MB-435 melanoma): 99.1% | growth (SW-620 colon): 106% | growth (MCF7 breast): 90.9% | growth (HCT-116 colon): 106% | growth (HCC-2998 colon): 109%

CCOC(=O)c1[nH]c(C#N)c(C(=O)OCC)c1C
growth (T-47D breast): 96.6% | growth (MDA-MB-435 melanoma): 94.4% | growth (SW-620 colon): 103% | growth (MCF7 breast): 103% | growth (HCT-116 colon): 103% | growth (HCC-2998 colon): 103% | growth (KM12 colon): 107%

CCCCCCCCCCCC(=O)OC(C)C(=O)NCCCC (stereo not drawn)
growth (T-47D breast): 97.9% | growth (MDA-MB-435 melanoma): 112% | growth (SW-620 colon): 98.5% | growth (MCF7 breast): 94.7% | growth (HCT-116 colon): 94.4% | growth (HCC-2998 colon): 80.2%

CC(C)(C)c1ccc(O)c(-c2ccccc2)c1
growth (T-47D breast): 109% | growth (BT-549 breast): 131% | growth (MDA-MB-435 melanoma): 124% | growth (SW-620 colon): 98.9% | growth (HCT-116 colon): 102% | growth (HCC-2998 colon): 103% | growth (KM12 colon): 104%
